# Screening results as filed in PubChem BioAssay.
# PostGolgi yeast: phenotypic screen on post-Golgi transport, primary screen. post-Golgi transport phenotypic cell assay. inhibition, % at 10 µM. 98,000 compounds, 0.9% hits. AID 739, 2007;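 also: yeast cells grown in 1536-well plates; yeast grown about 18 h at 30C before absorbance read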
# CYP2C19 inhib: blockers of cytochrome P450 2C19 activity – biochemical, luminescence, ADME assay, primary screen; P33261; CYP2C19 Supersomes, luciferin-H EGE luminescence, 30 min; 96,000 compounds, 21% hits; inhibition, % at 5 µM;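 active = CYP2C19 inhibition above a set limit at 5 µM in the primary screen, cut at about 50% in these data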;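 also: plate controls were negative control wells for no effect and 2.5 mM tranylcypromine positive control for full effect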
# Target sequence (P33261 whole entry, looked up): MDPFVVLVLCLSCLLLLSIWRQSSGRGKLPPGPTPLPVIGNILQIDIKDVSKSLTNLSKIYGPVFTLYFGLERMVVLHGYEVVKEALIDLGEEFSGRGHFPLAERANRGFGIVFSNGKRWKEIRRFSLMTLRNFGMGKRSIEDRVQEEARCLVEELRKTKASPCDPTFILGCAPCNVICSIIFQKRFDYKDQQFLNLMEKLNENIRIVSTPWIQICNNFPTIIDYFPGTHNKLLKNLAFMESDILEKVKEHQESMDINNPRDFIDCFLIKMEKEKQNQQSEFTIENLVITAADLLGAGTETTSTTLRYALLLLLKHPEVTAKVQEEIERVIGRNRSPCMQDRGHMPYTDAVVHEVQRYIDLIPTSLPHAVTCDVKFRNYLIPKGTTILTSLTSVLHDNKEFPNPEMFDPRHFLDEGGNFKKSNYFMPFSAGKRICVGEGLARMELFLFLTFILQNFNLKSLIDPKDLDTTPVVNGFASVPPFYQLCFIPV
# CYP2C19 activ: human CYP2C19 activators, primary screen, biochemical, luminescence. 96,000 tested, under 10 active. Cytochrome P450 2C19 (Homo sapiens), P33261. AID 1025, 2008. recombinant CYP2C19, luciferin-H EGE luminescence; hits give high values; 0 = fully inhibited enzyme, 1 = untreated enzyme. activation factor at 5 µM;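 active = activation factor of at least 2 at 5 µM in the primary screen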;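 also: 0 = wells with 2.5 mM tranylcypromine and 1 = vehicle-only wells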
# PostGolgi ctrl: growth inhibition of yeast control strain, primary screen, counter-screen for post-Golgi transport modulator project | inhibition, % at 10 µM | efflux-deficient yeast background strain, growth absorbance A615, 16 h | AID 738, 2007 | 98,000 compounds, 5% hits
# CYP2C9 activ: human CYP2C9 activators, primary screen, biochemical, luminescence | AID 1024, 2008 | Cytochrome P450 2C9 (Homo sapiens), P11712 | 96,000 compounds, 1.4% hits | activation factor at 5 µM | recombinant CYP2C9, luciferin-H conversion; hits give high values; factor 1 = untreated enzyme, 0 = blocked;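 active = activation factor of 2 or more for CYP2C9 at a 5 µM dose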;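 also: 0 = sulfaphenazole-blocked wells and 1 = vehicle-only wells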
# CYP2C9 inhib: blockers of cytochrome P450 2C9 activity – biochemical, luminescence, ADME assay, primary screen. P11712. CYP2C9 Supersomes, luciferin-H conversion. inhibition, % at 5 µM. 96,000 compounds, 20% hits;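 active = blocking of liver enzyme CYP2C9 beyond about 50% at 5 µM, limit read from the data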
# Active calls of the source: *; x = no result given. Most compounds without a hit are left out; they make up all but 32% or so of the library. Rule as the data show it, unless noted: active = inhibition above about 30%; inactive = the rest.
SMILES,PostGolgi yeast,CYP2C19 inhib,CYP2C19 activ,PostGolgi ctrl,CYP2C9 activ,CYP2C9 inhib
CCOC(=O)C(C)c1c(C)[nH]c(=S)[nH]c1=O (stereo not drawn),21,-7,1.1,0,1,1
CC1=C(C(=O)OC2CCCCC2)C(c2ccc(C)o2)C2=C(CCCC2=O)N1 (stereo not drawn),-5,42,0.6,16,0.4,60*
Cc1cccc(C)c1-n1nnnc1S(=O)(=O)Cc1ccccc1Cl,25,42,0.6,8,0.2,83*
CC(C)OCCCN1CN(S(=O)(=O)c2ccccc2)c2nc3ccccc3nc21,3,85*,0.1,8,0,98*
CNc1ccccc1C(C)(C)c1cc(-c2ccco2)n[nH]1,3,54*,0.5,18,0.7,25
CN(C)C(=O)Cn1c(SCC(=O)N2CCCc3ccccc32)nc2ccccc21,8,3,1,-2,1,0
CCn1cnc2cc(NCc3nc4ccccc4n3C)ccc21,-2,93*,0.1,-1,0.6,41
O=C(CN(Cc1ccc(Cl)c(Cl)c1)S(=O)(=O)c1ccccc1)N/N=C\c1ccc2c(c1)OCO2,3,19,0.8,10,0.4,65*
Cc1sc2ncnc(SC(C)C#N)c2c1C (stereo not drawn),-1,x,x,8,x,x
Cc1cc2ncc(-c3ccc(Cl)cc3)c(N)n2n1,-4,35,0.7,14,0.2,77*
COc1ccccc1C(=O)NCCc1nc2ccccc2n1C,x,97*,0,x,1.1,-13
CCCN1CCCc2cc(CN)ccc21,5,90*,0.1,5,0.2,84*
CCN(CC)CCCNC(=O)c1cn(C)c2ccc(S(=O)(=O)N(C)C)cc2c1=O,2,-6,1.1,7,0.9,7
Oc1ccc(/C=N/n2c3ccccc3c3ccccc32)cc1,14,20,0.8,2,0.3,73*
CCOC(=O)c1ccccc1NC(=O)N1CCn2c(C)ccc2C1CC (stereo not drawn),3,22,0.8,16,0.7,27
Cc1ccc(C(=O)O/N=C/C2=C(Cl)c3ccccc3CC2)cc1,0,4,1,-8,0.8,23
Cc1ccc(C)c(-c2cc(C(=O)Nc3nccs3)c3ccccc3n2)c1,19,12,0.9,17,0.5,49
COc1ccc(-c2nnc(SCc3ccccc3F)o2)cc1,-7,30,0.7,17,0.9,5
O=C(Nc1c(C(=O)Nc2cccc(F)c2)oc2ccccc12)c1ccc2c(c1)OCO2,4,8,0.9,1,0.9,15
CC(C)C1=NN(C(=O)c2ccccc2)C(O)(C(C)(C)C)C1 (stereo not drawn),-10,16,0.8,-1,0.9,5
O=C(Nc1cccc2ncccc12)c1ccc(-c2ccc(Br)cc2)o1,0,13,0.9,11,0.9,7
Cc1ccc(C(=O)Nc2nc3ccccc3s2)s1,4,38,0.6,7,0.4,61*
CCOc1cc(C)c(Cl)cc1S(=O)(=O)n1cnc2ccccc21,3,25,0.7,8,1,0
CC(C)Cn1c(CNC(=O)c2ccccc2)nc2ccccc21,4,72*,0.3,7,0.7,27
CC(C)OC(=O)C1=C2SCC(=O)N2C(N)=C(C#N)C1,7,76*,0.2,17,0.9,6
SMILES,PostGolgi yeast,CYP2C19 inhib,CYP2C19 activ,PostGolgi ctrl,CYP2C9 activ,CYP2C9 inhib
COc1cccc(OC)c1Oc1ccc(C(F)(F)F)cn1,0,66*,0.3,4,0.9,11
COC(=O)Cc1c(O)ccn(Cc2cccc3ccccc23)c1=O,6,64*,0.4,4,0.5,47
CCn1c(=O)cc(SCC(=O)N2CCC(C)CC2)c2ccccc21,-1,38,0.6,12,2.7*,-170
Cc1cc(NC(=O)CCC(=O)N(Cc2ccco2)C2(C(=O)NC3CCCCC3)CCN(C)CC2)no1,-11,74*,0.3,-1,0.9,11
O=S(Cc1cc(Sc2ccccc2)nc(-c2ccccc2)n1)c1ccccc1 (stereo not drawn),13,98*,0,23,0.1,94*
CCCNS(=O)(=O)c1ccc(C(=O)NCC2CCCO2)cc1 (stereo not drawn),-1,-3,1,-3,0.8,25
Cc1cc(N2CCOCC2)n2ncc(-c3ccccc3)c2n1,0,-15,1.2,26,0.6,41
O=C(CN1C(=O)COc2ccccc21)NCc1ccccn1,6,1,1,2,1,1
Cc1[nH]nc(-c2ccc(OCc3cnn(-c4ccccc4)c3)c(C)c2O)c1Oc1ccccc1,-6,7,0.9,8,0.8,23
COc1cccc(CN(CC(=O)NC2CCCC2)C(=O)Cn2nnc(-c3cccs3)n2)c1,1,66*,0.3,-3,0,97*
O=C(COc1ccc(F)cc1Br)NCc1ccccn1,6,59*,0.4,2,1,2
C=CCn1c(SCC(=O)Nc2c(C)n(C)n(-c3ccccc3)c2=O)nc2sc(C)c(-c3ccccc3)c2c1=O,2,12,0.9,14,0.8,24
CCC(C)N1C(=O)CCC1C(=O)NCc1ccc2c(c1)OCO2 (stereo not drawn),7,0,1,5,1,0
C=CCn1c(COc2ccccc2)nnc1SCc1ccc(C#N)cc1,10,21,0.8,7,0.8,19
O=C1C(=O)N(Cc2cccnc2)C(c2ccccn2)/C1=C(/O)c1ccc(F)cc1 (stereo not drawn),3,-7,1.1,-5,0.3,71*
COc1nc(NCc2cccnc2)nc(OC)n1,3,17,0.8,27,0.9,5
O=C(CSc1ncn[nH]1)Nc1ccccc1Sc1ccccc1,1,87*,0.1,-3,0.5,45
C=CCn1c(C)cc(C(=O)CN2C(=O)NC3(CCCc4ccccc43)C2=O)c1C (stereo not drawn),13,44,0.6,7,0.2,82*
COc1ccccc1-c1nnc(SCC(=O)NCc2c(C)c(Cl)cc(C(C)C)c2O)o1,-15,36,0.6,29,3*,-201
CC1CCCC(C)N1C(=O)Cc1ccccc1 (stereo not drawn),18,76*,0.2,9,0.6,41
CC(C)OCCCNC(=O)C1CCN(S(=O)(=O)N2CCCCC2)CC1,-2,-1,1,8,1,-3
Cn1c(=O)[nH]c(=O)c2c1nc(N1CCOCC1)n2CC(O)COc1ccccc1 (stereo not drawn),4,18,0.8,-10,0.2,75*
O=C(NCc1ccco1)C1CC(=O)N(c2ccc(F)cc2)C1 (stereo not drawn),7,0,1,5,1.2,-21
COc1ccccc1NC(=O)CSc1nnc(-c2ccc(NC(C)=O)cc2)n1C,17,-5,1,-3,0.8,24
CCOC(=O)c1[nH]c(C)c(C(=O)NC(C)(C)C)c1C,-4,-13,1.1,31*,1,-4
COc1ccc(NC(C)c2cc(Cl)ccc2O)cc1 (stereo not drawn),5,58*,0.4,-5,0.5,49
